Experimental data as given in ChEMBL document CHEMBL3988442, “University of Dundee, Small-Polar-MMV Screening Library” (2021).
About 13,000 (27%) of roughly 48,000 compounds showed an effect of 50% or more. The list shows a part of the results.

These molecules were tested on Wolbachia pipientis (assay: Anti-Wolbachia Cell-Based Screen). Conditions: 5 µM.
Type: functional
Parameters: scale not given: in the data most compounds retested in dose-response had high values

| Compound | Percent Effect [%] |
| --- | --- |
| Cc1nc(C(C)C)sc1C(=O)NS(=O)(=O)c1ccc(C#N)cc1 | -14.12 |
| Cc1sc2nc(SC(C)c3nc(C(C)C)no3)nc(N)c2c1C (stereo unspecified) | 10.39 |
| CCNC(=O)c1nc2c(s1)CCCN2S(C)(=O)=O | -29.83 |
| CN(CC(=O)N1CC(C)(C)[C@](O)(C2CC2)C1)Cc1cccnc1 | -2.465 |
| Cn1ccc(C(=O)N2CCN(c3nccs3)CC2)cc1=O | 97.2 |
| Cc1ccc(NC2CCN(C(=O)c3cnc(C)s3)CC2)nn1 | -2.09 |
| CSc1ccccc1CN1C[C@H]2CC[C@@H]1CN(Cc1[nH]cnc1C)C2 | -3.423 |
| CCC(=O)N1CCC2(CC1)C(=O)N(C)CCN2Cc1csc(C)n1.O=C(O)C(F)(F)F | 115.6 |
| CCN(CC(C)C#N)C(=O)c1cccc(COc2ccc(C)nc2)c1 (stereo unspecified) | 11.78 |
| O=C(Cc1ccc(F)cc1)NCCNCC1CNc2ccnn2C1 (stereo unspecified) | -7.839 |
| Cc1ccccc1Cc1nc(CSc2nnc(N)n2C)no1 | 3.092 |
| CN(C)Cc1cccc(-c2cccnc2C(=O)NCc2ccccn2)c1 | 107.8 |
| Cc1nnc(CN2CCOC(c3ccc(Cl)cc3)C2)o1 (stereo unspecified) | -9.345 |
| CC(=O)N1CCC2(CC1)CNc1ccc(F)cc12 | -3.15 |
| CCn1cncc1CN1CCN(CC2(c3ccc(C)cc3)CC2)CC1.Cl | 124 |
| O=C(NCc1ccccc1)N1CCC(Oc2ncccc2Br)CC1 | -0.9975 |
| c1ccc(Cn2ccnc2CN2CCOC(Cn3cccn3)C2)cc1 (stereo unspecified) | 5.197 |
| O=C(NCCNc1ccc(C(F)(F)F)cn1)c1ccc(F)cc1Cl | 145.5 |
| CC1c2ncc(Cn3cncn3)n2CCN1C(=O)Cc1cccs1 (stereo unspecified) | -8.694 |
| COc1cc(CN2CCCCCC2c2cccs2)cc(OC)c1O (stereo unspecified) | 139 |
| Cn1cc(N2CCC(NC(=O)c3c(F)cccc3F)C2=O)cn1 (stereo unspecified) | -6.231 |
| c1cncc(CNc2cccc(OCCN3CCCCC3)c2)c1 | 1.449 |
| COc1ccc(-c2nc(CN3CCOCS3(=O)=O)c(C)o2)cc1 | 1.396 |
| COc1ccc(C(=O)C2CCCN(c3nccc(N)n3)C2)c(C)c1 (stereo unspecified) | 21.82 |
| CC(=O)Nc1nc(C(=O)N2CCCCC2Cn2cccn2)cs1 (stereo unspecified) | 109.7 |
| Cc1cc(-c2noc(C3CCS(=O)(=O)C3)n2)ccc1F (stereo unspecified) | -6.108 |

| Compound | Percent Effect [%] |
| --- | --- |
| CN(Cc1ccsc1)C(=O)c1cccc(S(=O)(=O)NC(C)(C)C)c1 | 0.007999 |
| COc1ccc2nc(C3CC3)cc(C(=O)NCc3noc(C)n3)c2c1 | 1.07 |
| Cc1cc2c(=O)n3c(nc2s1)CCN(C(=O)c1scnc1C)CC3 | -10.56 |
| CNC(=O)C1(N2CCC[C@H]2C(=O)NC2CC2)CCCCC1.Cl | -3.847 |
| COCC1c2nnn(CC3CC3)c2CCN1C(=O)c1ccnnc1 (stereo unspecified) | -5.349 |
| Cn1nc(CNC(=O)c2ccc3nsnc3c2)c2c1CCOC2 | 120.7 |
| CNC(=O)NC(=O)CCSc1ccccc1Cl | -6.595 |
| Cc1ccccc1-n1cc(CN(C)C[C@@H]2CCCN3CCCC[C@H]23)cn1 | 9.143 |
| CCCC1(NC(=O)C(c2ccccc2C)N(C)C)CC1 (stereo unspecified) | 5.158 |
| Cc1cc(N2CCOC(C)(C(=O)N(C)C)C2)ncn1 (stereo unspecified) | 147.4 |
| CCCc1nn(C2CCN(C(C)C)C2=O)c(=O)o1 (stereo unspecified) | -9.274 |
| Cc1cccc2cc(CN3CCC(N4CCCC4)CC3)c(=O)[nH]c12 | -6.915 |
| COCCS(=O)(=O)NCc1ccc(N(C)C)c(C)c1 | 78.12 |
| CN(Cc1ccccc1OC(F)(F)F)C(=O)C1CCCN(C(N)=O)C1 (stereo unspecified) | 15.24 |
| CCc1cccc(CC)c1NC(=O)c1ccccc1N(C)S(C)(=O)=O | 109.8 |
| COCc1n[nH]c2c1CN(C(=O)c1ccncc1)C2.O=C(O)C(F)(F)F | -2.458 |
| CN1C[C@@H](N)C[C@H]1c1nc(-c2ccc3c(c2)OCO3)no1 | -7.718 |
| N#Cc1cccc(CN2CCCC2c2ccc[nH]2)c1 (stereo unspecified) | 7.816 |
| CC(NC(=O)Nc1ccc(OC2CCCC2)cc1)c1nc[nH]n1 (stereo unspecified) | 4.793 |
| Cc1noc(C)c1CN1CCN(C(=O)CCn2cncn2)CC1 | -2.995 |
| Cc1nsc(NCCNS(=O)(=O)c2ccccc2)n1 | -9.26 |
| COCC(=O)N1CC[C@]2(O)CCN(C(=O)CCc3ccsc3)C[C@@H]2C1 | 120 |
| Cc1nc(C)n(CC2CCCN2Cc2cn3ccsc3n2)n1 (stereo unspecified) | 1.786 |
| COCCN(Cc1ccc(C)o1)C(=O)Nc1ncc(C)s1 | 4.146 |
| O[C@H]1[C@H](NCCc2cnccn2)c2ccccc2C12CCNCC2 | 1.46 |
